In all, about 5,500 compounds went through this assay and about 2,000 (36%) were called active. Another 18% or so got no clear call; they are omitted. Rule as the data show it: active = normalized growth mostly below about 0.91 (no sharp cut-off); inconclusive = no clear call, values can overlap the other calls; inactive = mostly above about 0.92. The list shows a part of the results.
Test: chemical genetic growth profiling, strain panel (AID 1159580);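 also: tested at 20 µM; growth read once vehicle control cultures reached saturation at 30 °C; 1 = growth at the plate median or of vehicle wells; lower values mean less growth of the strain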
Conditions: growth OD

Measured: normalized growth

COc1c2occc2cc2ccc(=O)oc12
inactive: S. cerevisiae deletion strains, locus YJR075W, strain HOC1, stronger effect = lower value 0.976 | S. cerevisiae deletion strains, locus YKL009W, strain mrt4, stronger effect = lower value 0.909 | S. cerevisiae deletion strains, locus YKL068W, stronger effect = lower value 0.996 | S. cerevisiae deletion strains, locus YKL085W, strain MDH1 (second series), stronger effect = lower value 1 | S. cerevisiae deletion strains, locus YKL085W, strain MDH1, stronger effect = lower value 1 | S. cerevisiae deletion strains, locus YKL160W, strain elf1, stronger effect = lower value 0.948 | S. cerevisiae deletion strains, locus YKL190W, strain CNB1, stronger effect = lower value 0.979 | S. cerevisiae deletion strains, locus YKR026C, strain gcn3, stronger effect = lower value 0.983 | S. cerevisiae deletion strains, locus YKR091W, strain srl3, stronger effect = lower value 0.982 | S. cerevisiae deletion strains, locus YLL026W, stronger effect = lower value 0.973 | S. cerevisiae deletion strains, locus YLL041C, strain sdh2, stronger effect = lower value 0.981 | S. cerevisiae deletion strains, locus YLR027C, strain aat2, stronger effect = lower value 0.952 | S. cerevisiae deletion strains, locus YLR039C, strain RIC1, stronger effect = lower value 0.851 | S. cerevisiae deletion strains, locus YLR058C, strain SHM2, stronger effect = lower value 0.988 | S. cerevisiae deletion strains, locus YLR102C, strain apc9, stronger effect = lower value 0.986 | S. cerevisiae deletion strains, locus YLR113W, strain HOG1, stronger effect = lower value 1.08 | S. cerevisiae deletion strains, locus YLR258W, strain gsy2, stronger effect = lower value 0.945 | S. cerevisiae deletion strains, locus YLR262C, strain YPT6 (second series), stronger effect = lower value 0.955 | S. cerevisiae deletion strains, locus YLR262C, strain YPT6, stronger effect = lower value 0.91 | S. cerevisiae deletion strains, locus YLR268W, strain sec22, stronger effect = lower value 0.93 | S. cerevisiae deletion strains, locus YLR330W, strain CHS5, stronger effect = lower value 0.991 | S. cerevisiae deletion strains, locus YLR342W, strain FKS1 (second series), stronger effect = lower value 0.971 | S. cerevisiae deletion strains, locus YLR342W, strain FKS1, stronger effect = lower value 0.965 | S. cerevisiae deletion strains, locus YLR357W, strain rsc2, stronger effect = lower value 1.01 | S. cerevisiae deletion strains, locus YLR370C, strain arc18, stronger effect = lower value 0.914 | S. cerevisiae deletion strains, locus YLR371W, strain rom2, stronger effect = lower value 0.969 | S. cerevisiae deletion strains, locus YLR384C, strain iki3, stronger effect = lower value 0.963 | S. cerevisiae deletion strains, locus YLR418C, strain cdc73, stronger effect = lower value 0.95 | S. cerevisiae deletion strains, locus YML016C, strain PPZ1, stronger effect = lower value 0.987 | S. cerevisiae deletion strains, locus YML124C, strain tub3, stronger effect = lower value 0.996 | S. cerevisiae deletion strains, locus YMR058W, strain fet3, stronger effect = lower value 0.927 | S. cerevisiae deletion strains, locus YMR078C, strain ctf18, stronger effect = lower value 0.974 | S. cerevisiae deletion strains, locus YMR125W, strain sto1, stronger effect = lower value 1.01 | S. cerevisiae deletion strains, locus YMR129W, stronger effect = lower value 0.99 | S. cerevisiae deletion strains, locus YMR205C, strain PFK2, stronger effect = lower value 0.941 | S. cerevisiae deletion strains, locus YMR223W, strain ubp8, stronger effect = lower value 0.924 | S. cerevisiae deletion strains, locus YMR231W, strain pep5, stronger effect = lower value 0.989 | S. cerevisiae deletion strains, locus YMR263W, strain SAP30, stronger effect = lower value 0.942 | S. cerevisiae deletion strains, locus YMR307W, strain GAS1, stronger effect = lower value 0.949 | S. cerevisiae deletion strains, locus YNL067W, strain RPL9B, stronger effect = lower value 0.939 | S. cerevisiae deletion strains, locus YNL071W, strain lat1, stronger effect = lower value 0.947 | S. cerevisiae deletion strains, locus YNL128W, strain TEP1, stronger effect = lower value 0.962 | S. cerevisiae deletion strains, locus YNL153C, strain GIM3, stronger effect = lower value 0.983 | S. cerevisiae deletion strains, locus YNL183C, strain NPR1, stronger effect = lower value 0.971 | S. cerevisiae deletion strains, locus YNL233W, strain BNI4, stronger effect = lower value 0.944 | S. cerevisiae deletion strains, locus YNL248C, strain rpa49, stronger effect = lower value 0.901 | S. cerevisiae deletion strains, locus YNL250W, strain rad50, stronger effect = lower value 0.968 | S. cerevisiae deletion strains, locus YNL271C, strain bni1, stronger effect = lower value 0.983 | S. cerevisiae deletion strains, locus YNL298W, strain CLA4, stronger effect = lower value 0.933 | S. cerevisiae deletion strains, locus YNL322C, strain KRE1, stronger effect = lower value 1 | S. cerevisiae deletion strains, locus YNR049C, strain mso1, stronger effect = lower value 0.962 | S. cerevisiae deletion strains, locus YNR052C, strain pop2, stronger effect = lower value 0.978 | S. cerevisiae deletion strains, locus YOL006C, strain TOP1, stronger effect = lower value 0.79 | S. cerevisiae deletion strains, locus YOL012C, strain htz1 0.845 | S. cerevisiae deletion strains, locus YOL147C, strain pex11, stronger effect = lower value 0.982 | S. cerevisiae deletion strains, locus YOR001W, strain rrp6, stronger effect = lower value 0.958 | S. cerevisiae deletion strains, locus YOR061W, strain CKA2, stronger effect = lower value 0.99 | S. cerevisiae deletion strains, locus YOR069W, strain VPS5, stronger effect = lower value 0.991 | S. cerevisiae deletion strains, locus YOR070C, strain gyp1, stronger effect = lower value 0.956 | S. cerevisiae deletion strains, locus YOR080W, strain dia2, stronger effect = lower value 0.95 | S. cerevisiae deletion strains, locus YOR083W, strain WHI5, stronger effect = lower value 0.914 | S. cerevisiae deletion strains, locus YOR136W, strain idh2, stronger effect = lower value 0.974 | S. cerevisiae deletion strains, locus YOR144C, strain elg1, stronger effect = lower value 0.97 | S. cerevisiae deletion strains, locus YOR231W, strain MKK1, stronger effect = lower value 1.01 | S. cerevisiae deletion strains, locus YOR265W, strain rbl2, stronger effect = lower value 0.963 | S. cerevisiae deletion strains, locus YOR270C, strain vph1, stronger effect = lower value 0.83 | S. cerevisiae deletion strains, locus YOR316C, strain cot1, stronger effect = lower value 1 | S. cerevisiae deletion strains, locus YPL051W, strain arl3, stronger effect = lower value 0.939 | S. cerevisiae deletion strains, locus YPL055C, strain LGE1, stronger effect = lower value 0.938 | S. cerevisiae deletion strains, locus YPL078C, strain atp4, stronger effect = lower value 0.964 | S. cerevisiae deletion strains, locus YPL106C, strain sse1, stronger effect = lower value 0.899 | S. cerevisiae deletion strains, locus YPL240C, strain hsp82, stronger effect = lower value 0.965 | S. cerevisiae deletion strains, locus YPL241C, strain CIN2, stronger effect = lower value 0.959 | S. cerevisiae deletion strains, locus YPL256C, strain CLN2, stronger effect = lower value 1.1 | S. cerevisiae deletion strains, locus YPR119W, strain clb2, stronger effect = lower value 0.998 | S. cerevisiae deletion strains, locus YPR141C, strain kar3, stronger effect = lower value 1.02 | S. cerevisiae deletion strains, locus YPR163C, strain tif3, stronger effect = lower value 0.983 | S. cerevisiae deletion strains, locus YPR167C, strain met16, stronger effect = lower value 1.01 | S. cerevisiae deletion strains, strain wtn01, stronger effect = lower value 0.966 | S. cerevisiae strains, strain wild type, stronger effect = lower value 1
active: S. cerevisiae deletion strains, locus YKR001C, strain vps1, stronger effect = lower value 0.863 | S. cerevisiae deletion strains, locus YLL001W, strain dnm1, stronger effect = lower value 0.874 | S. cerevisiae deletion strains, locus YLR221C, strain rsa3, stronger effect = lower value 0.891 | S. cerevisiae deletion strains, locus YLR320W, strain mms22, stronger effect = lower value 0.833 | S. cerevisiae deletion strains, locus YML032C, strain rad52, stronger effect = lower value 0.876 | S. cerevisiae deletion strains, locus YML120C, strain ndi1, stronger effect = lower value 0.866 | S. cerevisiae deletion strains, locus YNL209W, strain ssb2, stronger effect = lower value 0.923 | S. cerevisiae deletion strains, locus YNL307C, strain MCK1, stronger effect = lower value 0.88 | S. cerevisiae deletion strains, locus YNL322C, strain KRE1 (second series), stronger effect = lower value 0.763 | S. cerevisiae deletion strains, locus YOR106W, strain vam3, stronger effect = lower value 0.701 | S. cerevisiae deletion strains, locus YOR184W, strain ser1, stronger effect = lower value 0.859 | S. cerevisiae deletion strains, locus YOR290C, strain snf2, stronger effect = lower value 0.856

— PubChem BioAssay AID1159580 (chemical genetic matrix, 2015)
